Test results published in the supplement of paper PMC11732987, “Enantioselective OTUD7B fragment discovery through chemoproteomics screening and high-throughput optimisation” (Communications Chemistry, 2025).

Tests used:
Test in all cases: log2 ratio of Biotin-Ahx-Ub-VS probe labelling (fragment/DMSO); higher = less target engagement (more negative = stronger competition), active = hit call of the paper (q ≤ 0.05, log2 ratio ≤ -1)
Conditions in all cases: compound concentration: 200 uM; treatment time: 3 h
OTUD6B = molecular target: T1, OTUD6B (UniProt Q8N6M0)
T1 sequence (whole entry): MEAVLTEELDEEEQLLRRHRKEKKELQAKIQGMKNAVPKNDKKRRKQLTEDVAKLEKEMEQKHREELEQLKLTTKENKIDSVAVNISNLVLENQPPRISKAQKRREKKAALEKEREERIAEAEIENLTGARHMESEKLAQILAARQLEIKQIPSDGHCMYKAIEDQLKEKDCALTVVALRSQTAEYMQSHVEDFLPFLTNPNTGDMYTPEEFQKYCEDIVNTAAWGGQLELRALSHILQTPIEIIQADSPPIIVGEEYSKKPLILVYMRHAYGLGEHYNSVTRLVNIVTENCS
Procedure, shortened: (§1)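 HEK293T lysate (495 µg per sample, in Tris/CHAPS/IGEPAL buffer with protease inhibitors) was exposed in triplicate for 3 h to fragment at 200 µM or to vehicle, then to Biotin-Ahx-Ub-VS at 0.5 µM final for 1 h. Labelled DUBs were enriched on NeutrAvidin, digested with LysC and trypsin, and analysed by diaPASEF LC-MS/MS. Spectronaut label-free quantities were normalised to the global median, and values are average log2 ratios of fragment over vehicle from an unpaired t-test. Only proteins with ≥2 unique peptides were used.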

OTUD7B = molecular target: T2, OTUD7B (UniProt Q6GQQ9)
T2 sequence (whole entry): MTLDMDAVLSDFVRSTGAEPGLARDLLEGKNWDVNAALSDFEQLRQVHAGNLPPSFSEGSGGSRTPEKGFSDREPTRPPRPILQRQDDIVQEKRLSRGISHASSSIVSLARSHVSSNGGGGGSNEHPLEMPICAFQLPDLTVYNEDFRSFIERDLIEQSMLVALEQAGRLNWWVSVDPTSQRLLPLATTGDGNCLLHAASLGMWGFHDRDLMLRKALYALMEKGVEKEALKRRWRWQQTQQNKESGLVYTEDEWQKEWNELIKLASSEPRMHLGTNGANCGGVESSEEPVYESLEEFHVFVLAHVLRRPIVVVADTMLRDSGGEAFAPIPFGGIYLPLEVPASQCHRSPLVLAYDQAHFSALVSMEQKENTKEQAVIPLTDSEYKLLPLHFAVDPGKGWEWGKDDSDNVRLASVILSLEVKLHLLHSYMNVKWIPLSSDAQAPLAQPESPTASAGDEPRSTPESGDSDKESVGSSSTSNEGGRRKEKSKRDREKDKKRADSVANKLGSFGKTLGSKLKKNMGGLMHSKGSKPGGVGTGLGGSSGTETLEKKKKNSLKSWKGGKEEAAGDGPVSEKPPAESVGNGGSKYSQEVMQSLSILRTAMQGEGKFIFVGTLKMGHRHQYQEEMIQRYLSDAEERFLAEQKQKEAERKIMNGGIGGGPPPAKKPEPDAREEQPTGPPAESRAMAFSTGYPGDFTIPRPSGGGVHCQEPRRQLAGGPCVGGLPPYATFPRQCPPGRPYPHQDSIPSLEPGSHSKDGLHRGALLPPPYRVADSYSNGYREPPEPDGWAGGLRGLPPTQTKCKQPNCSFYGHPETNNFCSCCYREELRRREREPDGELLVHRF
Procedure, shortened: as §1

PRPF8 = PRPF8 (UniProt Q6P2Q9)
Procedure, shortened: as §1

PSMD7 = molecular target: T3, PSMD7 (UniProt P51665)
T3 sequence (whole entry): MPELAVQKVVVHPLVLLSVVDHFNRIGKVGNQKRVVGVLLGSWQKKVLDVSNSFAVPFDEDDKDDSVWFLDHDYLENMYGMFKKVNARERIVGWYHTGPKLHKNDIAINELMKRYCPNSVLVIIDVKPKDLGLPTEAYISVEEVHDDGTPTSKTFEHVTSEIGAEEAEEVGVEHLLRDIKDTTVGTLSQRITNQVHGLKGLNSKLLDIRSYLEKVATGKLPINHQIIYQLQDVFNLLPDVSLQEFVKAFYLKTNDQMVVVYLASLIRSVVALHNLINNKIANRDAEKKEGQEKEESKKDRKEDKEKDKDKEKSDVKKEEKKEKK
Procedure, shortened: as §1

UCHL1 = UCHL1 (UniProt P09936)
Procedure, shortened: as §1

UCHL3 = molecular target: T4, UCHL3 (UniProt P15374)
T4 sequence (whole entry): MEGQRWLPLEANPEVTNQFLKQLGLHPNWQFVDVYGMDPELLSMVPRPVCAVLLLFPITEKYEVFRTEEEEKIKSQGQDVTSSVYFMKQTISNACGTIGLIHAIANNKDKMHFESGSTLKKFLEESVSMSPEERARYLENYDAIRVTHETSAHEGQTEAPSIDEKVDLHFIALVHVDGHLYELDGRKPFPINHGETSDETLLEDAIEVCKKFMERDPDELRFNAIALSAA
Procedure, shortened: as §1

UCHL5 = molecular target: T5, UCHL5 (UniProt Q9Y5K5)
T5 sequence (whole entry): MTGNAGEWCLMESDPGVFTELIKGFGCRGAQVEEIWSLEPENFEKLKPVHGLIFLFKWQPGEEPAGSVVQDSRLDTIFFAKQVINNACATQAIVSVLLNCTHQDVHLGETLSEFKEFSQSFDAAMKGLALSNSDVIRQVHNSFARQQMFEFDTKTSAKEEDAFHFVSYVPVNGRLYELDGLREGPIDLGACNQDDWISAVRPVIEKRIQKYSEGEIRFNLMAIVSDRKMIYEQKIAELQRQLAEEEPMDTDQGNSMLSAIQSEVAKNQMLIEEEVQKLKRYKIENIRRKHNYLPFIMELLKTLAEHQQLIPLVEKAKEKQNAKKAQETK
Procedure, shortened: as §1

USP10 = USP10 (UniProt Q14694)
Procedure, shortened: as §1

USP15 = molecular target: T6, USP15 (UniProt Q9Y4E8)
T6 sequence (whole entry): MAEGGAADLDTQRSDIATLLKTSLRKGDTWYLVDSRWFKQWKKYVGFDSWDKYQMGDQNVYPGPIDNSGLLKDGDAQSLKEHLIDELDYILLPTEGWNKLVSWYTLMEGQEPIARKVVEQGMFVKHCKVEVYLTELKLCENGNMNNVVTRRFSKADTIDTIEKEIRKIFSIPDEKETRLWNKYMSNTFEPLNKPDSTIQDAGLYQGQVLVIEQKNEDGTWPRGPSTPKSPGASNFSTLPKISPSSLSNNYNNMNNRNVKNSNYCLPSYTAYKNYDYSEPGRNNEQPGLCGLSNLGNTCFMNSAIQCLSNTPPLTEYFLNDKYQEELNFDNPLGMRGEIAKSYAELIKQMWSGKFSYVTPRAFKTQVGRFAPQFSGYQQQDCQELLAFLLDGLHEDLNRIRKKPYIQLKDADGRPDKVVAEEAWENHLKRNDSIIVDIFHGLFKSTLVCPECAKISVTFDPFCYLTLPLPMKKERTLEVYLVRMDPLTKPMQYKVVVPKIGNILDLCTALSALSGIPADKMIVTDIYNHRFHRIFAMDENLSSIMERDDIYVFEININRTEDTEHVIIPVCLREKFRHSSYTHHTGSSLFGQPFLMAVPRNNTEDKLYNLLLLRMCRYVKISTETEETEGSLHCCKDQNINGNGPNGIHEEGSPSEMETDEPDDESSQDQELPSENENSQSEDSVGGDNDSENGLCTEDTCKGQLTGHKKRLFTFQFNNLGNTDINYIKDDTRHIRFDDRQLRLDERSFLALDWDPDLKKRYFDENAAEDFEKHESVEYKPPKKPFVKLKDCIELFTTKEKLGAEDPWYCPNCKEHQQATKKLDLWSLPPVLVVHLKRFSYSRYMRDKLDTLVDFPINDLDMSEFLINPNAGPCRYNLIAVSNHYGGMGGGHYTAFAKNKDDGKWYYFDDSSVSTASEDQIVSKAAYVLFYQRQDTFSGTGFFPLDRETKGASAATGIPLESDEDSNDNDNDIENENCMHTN
Procedure, shortened: as §1

USP16 = USP16 (UniProt Q9Y5T5)
Procedure, shortened: as §1

Measured: log2 ratio of Biotin-Ahx-Ub-VS probe labelling

USP10, sequence (Q14694 whole entry): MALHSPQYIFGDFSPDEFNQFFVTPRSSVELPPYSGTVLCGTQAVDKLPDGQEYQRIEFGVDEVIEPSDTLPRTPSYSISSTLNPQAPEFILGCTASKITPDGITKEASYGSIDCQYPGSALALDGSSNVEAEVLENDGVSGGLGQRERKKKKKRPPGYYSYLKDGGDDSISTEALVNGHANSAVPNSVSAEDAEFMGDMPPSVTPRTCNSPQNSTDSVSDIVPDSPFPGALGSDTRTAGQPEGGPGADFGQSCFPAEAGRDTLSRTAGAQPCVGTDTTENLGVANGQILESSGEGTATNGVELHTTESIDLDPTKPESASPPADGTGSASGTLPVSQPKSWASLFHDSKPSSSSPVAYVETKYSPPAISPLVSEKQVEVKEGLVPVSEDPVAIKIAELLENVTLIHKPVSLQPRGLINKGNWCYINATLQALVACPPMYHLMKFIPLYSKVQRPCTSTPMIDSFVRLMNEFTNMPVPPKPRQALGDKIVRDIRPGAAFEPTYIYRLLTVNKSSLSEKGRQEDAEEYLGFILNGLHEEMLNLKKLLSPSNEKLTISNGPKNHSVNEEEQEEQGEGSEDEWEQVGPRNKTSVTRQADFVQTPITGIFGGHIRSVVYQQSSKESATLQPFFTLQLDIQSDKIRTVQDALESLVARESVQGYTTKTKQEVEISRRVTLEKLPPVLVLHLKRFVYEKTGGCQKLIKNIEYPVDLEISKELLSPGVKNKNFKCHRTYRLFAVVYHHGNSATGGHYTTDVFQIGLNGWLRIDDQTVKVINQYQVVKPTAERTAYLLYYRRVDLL
UCHL1, sequence (P09936 whole entry, looked up): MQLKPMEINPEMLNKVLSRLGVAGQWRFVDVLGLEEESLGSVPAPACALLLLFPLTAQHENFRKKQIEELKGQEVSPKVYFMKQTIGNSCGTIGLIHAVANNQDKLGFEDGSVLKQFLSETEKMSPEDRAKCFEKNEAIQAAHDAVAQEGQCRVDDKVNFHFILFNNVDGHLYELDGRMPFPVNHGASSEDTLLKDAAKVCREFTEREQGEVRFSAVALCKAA
USP16, sequence (Q9Y5T5 whole entry, looked up): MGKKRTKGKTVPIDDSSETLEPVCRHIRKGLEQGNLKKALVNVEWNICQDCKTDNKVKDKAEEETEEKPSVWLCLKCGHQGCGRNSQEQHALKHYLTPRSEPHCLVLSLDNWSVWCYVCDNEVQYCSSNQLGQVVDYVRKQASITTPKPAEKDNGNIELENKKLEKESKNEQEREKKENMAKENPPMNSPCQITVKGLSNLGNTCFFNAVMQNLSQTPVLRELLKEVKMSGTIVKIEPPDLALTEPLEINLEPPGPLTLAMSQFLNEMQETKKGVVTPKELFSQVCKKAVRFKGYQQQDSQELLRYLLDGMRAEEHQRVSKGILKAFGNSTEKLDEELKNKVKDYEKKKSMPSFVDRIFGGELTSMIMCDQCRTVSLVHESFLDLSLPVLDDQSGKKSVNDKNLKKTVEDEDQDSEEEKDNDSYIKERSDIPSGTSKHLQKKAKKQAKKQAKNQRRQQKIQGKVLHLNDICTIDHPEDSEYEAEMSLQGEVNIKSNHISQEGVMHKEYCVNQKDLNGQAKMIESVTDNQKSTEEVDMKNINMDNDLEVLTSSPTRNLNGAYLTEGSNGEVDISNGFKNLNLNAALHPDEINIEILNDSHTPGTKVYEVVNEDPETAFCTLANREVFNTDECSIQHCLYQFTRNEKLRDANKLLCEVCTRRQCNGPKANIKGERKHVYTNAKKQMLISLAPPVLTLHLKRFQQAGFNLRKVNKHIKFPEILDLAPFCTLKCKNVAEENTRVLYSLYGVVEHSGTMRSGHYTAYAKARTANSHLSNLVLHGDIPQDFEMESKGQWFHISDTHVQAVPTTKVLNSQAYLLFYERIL

Cc1ccc(-c2nnc(C)[nH]2)c(NC(=O)CCl)c1
active: UCHL1 -1.14
inactive: OTUD6B -0.00419 | OTUD7B -0.183 | PRPF8 -0.0454 | PSMD7 -0.177 | UCHL3 0.176 | UCHL5 -0.152 | USP10 0.0193 | USP15 -0.0491 | USP16 0.114
